Screens from PubChem BioAssay.
Pyk2 oligo antag: antagonists of Pyk2 self-association, primary screen, Q293 cells, FERM NanoBiT luminescence, HTS; Protein-tyrosine kinase 2-beta (Homo sapiens), Q14289; hits give low values; z-score (the deposit names both 25 µM and 10 µM); hit rate 0.83% among 99,000;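 active means Z-score of -3 or lower, scaled per plate to the spread of control and sample wells; inactive means z-score above -3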;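 further: negative z-score means lost luminescence so less FERM oligomerization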
NFkB transloc inh: inhibitors of IL-1B driven NFkB p65 nuclear import, primary screen, imaging, HUVEC, IL-1B stimulus, high-content imaging. HUVEC IL-1B NFkB p65 nuclear translocation imaging. inhibition, % at 2 µM. hit rate 0.43% among 94,000;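 active means inhibition above about 30% together with a positive call from visual inspection of the well image, limit read from the data; inconclusive means inhibition above a set limit but visual check negative; inactive means inhibition not above a set limit, visual check negative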;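 further: nuclear over cytoplasmic p65 intensity ratio measured by imaging; 0% = IL-1B stimulated DMSO wells and 100% = unstimulated DMSO wells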
IL1B cytotox: cytotoxicity in IL-1B stimulated HUVEC, primary screen, cytotoxicity control for IL-1B NFkB translocation project, imaging, Hoechst nuclear count, IL-1B stimulus. cell count reduction, % at 2 µM. hit rate 0.41% among 94,000. HUVEC cell count loss;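 active means cell count reduction more than 3 SD above the screen-wide mean, cut at about 70% in these data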;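 further: normalized per plate to untreated control cells as the no-loss baseline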
PLK1 kinase inh: human PLK1 kinase inhibitors, primary screen, biochemical, TR-FRET; inhibition, % at 10 µM; recombinant PLK1 kinase, TR-FRET peptide phosphorylation; hit rate 0.53% among 97,000; Serine/threonine-protein kinase PLK1 (Homo sapiens), P53350;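 active means inhibition of 50% or more in the single-concentration screen; inactive means inhibition below 50%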;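 further: 0% = DMSO max control and 100% = H-89 dihydrochloride min control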
Target sequence (P53350 whole entry, looked up): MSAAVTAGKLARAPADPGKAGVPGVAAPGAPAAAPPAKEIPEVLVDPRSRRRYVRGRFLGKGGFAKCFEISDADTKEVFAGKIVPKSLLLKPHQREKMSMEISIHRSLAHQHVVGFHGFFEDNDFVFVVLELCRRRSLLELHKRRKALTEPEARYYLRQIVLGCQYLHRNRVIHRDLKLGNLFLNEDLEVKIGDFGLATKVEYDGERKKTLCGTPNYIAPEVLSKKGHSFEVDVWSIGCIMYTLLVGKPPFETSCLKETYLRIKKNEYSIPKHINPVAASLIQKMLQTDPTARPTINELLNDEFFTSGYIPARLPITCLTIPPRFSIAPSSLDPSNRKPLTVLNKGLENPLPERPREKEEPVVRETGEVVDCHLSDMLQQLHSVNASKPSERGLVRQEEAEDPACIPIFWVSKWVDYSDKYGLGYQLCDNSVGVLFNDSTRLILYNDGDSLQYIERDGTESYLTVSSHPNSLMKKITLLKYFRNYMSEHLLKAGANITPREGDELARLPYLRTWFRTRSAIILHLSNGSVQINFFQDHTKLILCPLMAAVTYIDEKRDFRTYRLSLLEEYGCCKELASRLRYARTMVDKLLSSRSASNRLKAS
NFkB transloc pot: enhancers of NFkB p65 translocation in HUVEC – imaging, IL-1B stimulus, high-content imaging, primary screen; HUVEC IL-1B NFkB p65 nuclear translocation imaging; activation, % at 2 µM; hit rate 0.3% among 94,000; AID 819, 2007;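 active means activation above 40%, about the mean plus 3 SD, also judged a hit on visual image review; inconclusive means activation above 40% but not a hit on visual review; inactive means activation not above 40% and no visual hit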;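 further: percent activation is computed from the nuclear over cytoplasmic p65 intensity ratio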
PLK1 PBD inh: Plk1 polo box domain binding inhibitors, primary screen, biochemical, fluorescence polarization | hit rate 0.13% among 97,000 | inhibition, %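 (tested at about 20 µM)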 | Plk1 PBD phosphopeptide binding; in the data active means inhibition above about 34%, passing the limit was not always enough
PLK1 confirm: PLK1 kinase activity inhibitors, confirmation, biochemical, TR-FRET, duplicate runs | hit rate 20% among 210 | shares compounds with PLK1 kinase inh | inhibition, % at 10 µM | recombinant PLK1 kinase, TR-FRET peptide phosphorylation | AID 744, 2007;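 active means inhibition at or above 50% in each of two repeat confirmation tests; inconclusive means one repeat below 50% inhibition, the other above; inactive means both repeats at or below 50% inhibition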;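 further: 0% = DMSO max control and 100% = H-89 kinase-blocked min control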
TR-FRET interf: compound interference with Plk1 assay readout, artefact control for Plk1 kinase inhibitor project, biochemical, TR-FRET, compound added post-reaction; shares compounds with PLK1 kinase inh; inhibition (interference), % at 10 µM; 210 tested, under 10 active;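 active means both duplicate runs show 50% or greater inhibition; inconclusive means only one duplicate run shows over 50% inhibition; inactive means both runs show under 50% inhibition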;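 further: 0% = DMSO max control and 100% = H-89 min control inhibited reaction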
* hit, by the source's call; ? = inconclusive; · = no result given. This is a sample that favours compounds with a hit; in the whole collection about 2.2% have one here.

SMILES	Pyk2 oligo antag	NFkB transloc inh	IL1B cytotox	PLK1 kinase inh	NFkB transloc pot	PLK1 PBD inh	PLK1 confirm	TR-FRET interf
Cc1cc2sc(C(=O)O)c(C)c2s1	1.5	1	3	-11	-1	-2	·	·
N#C/C(=N\Nc1ccccc1Cl)C(=O)c1ccccc1	-1.2	-18	-33	-8	18	-10	·	·
Cc1nc2ccc(NC(=O)c3cccs3)cc2c(=O)n1Cc1ccc(Cl)cc1	0.83	-9	-55	123*	9	-18	-1	-49
Cc1onc(-c2ccccc2)c1-c1nc2ccccc2c(=O)o1	-0.4	-8	28	-12	8	-25	·	·
CCC(Sc1nc2n[nH]c(C)c2c(=N)n1-c1ccc(C)c(Cl)c1)C(=O)N1CCOCC1 (configuration not stated)	-2.5	·	·	·	·	·	·	·
CCn1ccc(C(=O)Nc2ccc(Cl)cn2)n1	·	·	·	71*	·	2	-8	-57
O=C(NCc1ccc2c(c1)OCO2)Oc1ccccc1	·	·	·	83*	·	18	-1	-53
O=C(NC1CS(=O)(=O)CC1NCc1ccccc1)c1ccccc1 (configuration not stated)	-0.17	-4	-8	-14	4	-25	·	·
COc1ccc2c(c1OC)C(=O)OC2CC(=O)c1ccc(O)cc1 (configuration not stated)	0.94	·	·	·	·	·	·	·
O=C(Cn1c(=O)oc2ccccc21)Nc1nc(-c2ccccc2)cs1	-1.3	-11	14	-15	11	-4	·	·
O=C(c1sc2ccccc2c1Cl)N(Cc1ccccc1Cl)C1CCS(=O)(=O)C1 (configuration not stated)	-1.7	11	10	-9	-11	11	·	·
O=S1(=O)CCN2C=Nc3sc4c(c3C2=N1)CCCC4	-0.44	-11	0	-10	11	11	·	·
O=C(CN1CCCCC1)N1CCCc2ccccc21	1	-13	10	-5	13	30	·	·
O=C(CSc1ccccn1)Nc1nncs1	0.05	-17	37	-12	17	-17	·	·
CCOC(=O)C1=C(CSc2nc3c(cc2C#N)CN(C)CC3)OC(N)=C(C#N)C1c1ccc(Cl)cc1 (configuration not stated)	-0.12	-3	2	116*	3	-23	1	-54
Brc1ccc(-c2nc3ncccn3c2NC2CCCCC2)o1	0.06	2	-4	3	-2	-21	·	·
C=CCNc1nc(N)c(C(=O)c2ccc3c(c2)OCO3)s1	0.2	-19	-27	75*	19	12	74*	-45
Cc1ccc(Nc2ncnc3nc[nH]c23)cc1Cl	·	8	-12	76*	-8	-6	36	-56
CCOC(=O)c1ccc2[nH]c3c(c2c1)CCCC3C(=O)OCC (configuration not stated)	-1.2	-6	-17	-6	6	-13	·	·
NC(=O)c1ccc(C(F)(F)F)n(Cc2cccc(Cl)c2)c1=O	-0.36	4	-124	75*	-4	24	62*	-56
O=C(CSc1n[nH]c(-c2ccc(Cl)cc2Cl)n1)Nc1ccccn1	0.83	-4	0	78*	3	-4	74*	-53
CC(C)n1c(NCc2nc3ccccc3n2C)nc2ccccc21	1.8	6	-13	-8	-6	1	·	·
Cc1ccccc1-c1nc(-c2cccnc2)no1	-0.29	4	8	96*	-4	-37	-1	-61
Cc1cc2c(ccc3[nH]onc32)n1	-0.58	-7	-5	72*	7	3	38	-59
CC(=O)N(CN1C(=O)c2ccccc2C1=O)c1cccc(C)c1	-0.17	-1	-8	-10	1	-1	·	·
SMILES	Pyk2 oligo antag	NFkB transloc inh	IL1B cytotox	PLK1 kinase inh	NFkB transloc pot	PLK1 PBD inh	PLK1 confirm	TR-FRET interf
COc1cccc(OCCCCSc2ncccn2)c1	0.67	-4	12	-12	4	14	·	·
CC(C)Cc1nc2n[nH]c(N)c2c2c1COC(C)(C)C2	0.95	-6	-103	75*	6	-35	?	-54
CC1=C(C(=O)OCc2ccc3c(c2)OCO3)C(c2ccc(F)cc2)NC(=O)N1 (configuration not stated)	-2.1	2	-12	14	-2	-7	·	·
CC1CCN(c2ncnc3c2cnn3-c2ccccc2)CC1	·	·	·	75*	·	-50	-4	-54
CCCc1cc(C(N)=O)c(NC(=O)c2ccco2)s1	-2	5	-30	127*	-5	4	-2	-51
CCC(C)NC(=O)CSc1nnc(-c2ccc(C(C)(C)C)cc2)n1C (configuration not stated)	-0.51	·	·	·	·	·	·	·
CCOC(=O)c1c(-c2ccncc2)csc1N	-0.14	-3	14	70*	3	7	66*	-49
CCC(C)(C)c1ccc2c(c1)C(=O)c1ccccc1C2=O	0.12	·	·	·	·	·	·	·
COc1ccc(C2NC(=O)C(C)S2)cc1 (configuration not stated)	-0.04	-18	-12	-7	18	-9	·	·
CCOC(=O)N1CCN(c2c(N3CCc4ccccc43)c(=O)c2=O)CC1	·	·	·	77*	·	-29	-1	-51
N#C/C(=N\Nc1c(Cl)cccc1Cl)C(=O)NN	0.24	-1	-11	79*	1	2	77*	-58
c1coc(-c2nc(-c3ccco3)c(-c3ccco3)nc2-c2ccco2)c1	0.64	-17	7	93*	17	-14	-3	-53
CC(c1ccccc1)N1CC(C(=O)N2CCN(c3ccc(F)cc3)CC2)CC1=O (configuration not stated)	-0.57	3	5	-4	-3	1	·	·
O=c1cc(N2CCOCC2)[nH]c(=O)n1-c1ccc(Cl)cc1	·	·	·	74*	·	-5	6	-41
CCOC(=O)N1CCN(C(=O)CS(=O)Cc2nc(-c3cccc(C)c3)oc2C)CC1 (configuration not stated)	·	·	·	75*	·	-11	-8	-48
CCOC(=O)CSc1nc(N)c(C#N)c(-c2ccc(OCC)cc2)c1C#N	0.64	-6	0	-55	6	-21	·	·
O=c1[nH]cnc2scc(-c3cccs3)c12	0.61	5	3	73*	-5	1	65*	-49
Cc1c(C(=O)N2CCCc3ccccc32)oc2ccc(S(=O)(=O)N3CCOCC3)cc12	-1.9	-4	7	-5	4	-2	·	·
O=C1c2cc(S(=O)(=O)NCCCO)ccc2-c2ccc(S(=O)(=O)NCCCO)cc21	1.2	-6	17	-3	6	-12	·	·
CCCCCC(C)n1[nH]c(=O)c2c(C)cc(C)nc21 (configuration not stated)	·	·	·	86*	·	12	2	-48
COC(=O)c1cc2c(cc1NC(=O)CSCCc1ccccn1)OCO2	-0.91	·	·	·	·	·	·	·
